Assay results as given in PubChem BioAssay AID1159580 (chemical genetic matrix, 2015).
Screen size: about 5,500 compounds; about 2,000 (36%) were called active. About 18% were inconclusive and are not listed. Cut-off read from the data, not from the text of the source: active = normalized growth mostly below about 0.91 (no sharp cut-off); inconclusive = no clear call, values can overlap the other calls; inactive = mostly above about 0.92. The list shows a part of the results.

Test: chemical genetic growth profiling, strain panel (AID 1159580);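 note: tested at 20 µM; growth read once vehicle control cultures reached saturation at 30 °C; 1 = growth at the plate median or of vehicle wells; lower values mean less growth of the strain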
Details: S. cerevisiae deletion strains, growth OD
[1] = locus YDL101C, strain DUN1, stronger effect = lower value
[2] = locus YHR030C, strain SLT2, stronger effect = lower value

Measured: normalized growth

Cc1noc(C)c1-c1nc(-c2cc(C(F)(F)F)cc(C(F)(F)F)c2)no1
inactive: locus YAL013W, strain DEP1, stronger effect = lower value 1.02 | locus YBR229C, strain ROT2, stronger effect = lower value 1.01 | locus YCL061C, strain MRC1, stronger effect = lower value 0.992 | [1] 1.02 | locus YDL134C, strain PPH21, stronger effect = lower value 1.01 | locus YDR150W, strain NUM1, stronger effect = lower value 0.983 | locus YEL061C, strain CIN8, stronger effect = lower value 1.01 | locus YGR078C, strain PAC10, stronger effect = lower value 1.01 | [2] 1.03 | locus YHR087W, strain rtc3, stronger effect = lower value 1 | locus YJL187C, strain SWE1, stronger effect = lower value 1 | locus YJR043C, strain POL32, stronger effect = lower value 1 | locus YJR075W, strain HOC1, stronger effect = lower value 0.999 | locus YLR039C, strain RIC1, stronger effect = lower value 1.06 | locus YLR058C, strain SHM2 (second series), stronger effect = lower value 0.993 | locus YLR085C, strain ARP6, stronger effect = lower value 1.03 | locus YLR262C, strain YPT6, stronger effect = lower value 1.03 | locus YML094W, strain GIM5, stronger effect = lower value 1.07 | locus YMR219W, strain ESC1, stronger effect = lower value 0.998 | locus YMR263W, strain SAP30, stronger effect = lower value 0.981 | locus YMR307W, strain GAS1, stronger effect = lower value 0.99 | locus YNL128W, strain TEP1, stronger effect = lower value 1.02 | locus YNL153C, strain GIM3, stronger effect = lower value 1 | locus YNL298W, strain CLA4 (second series), stronger effect = lower value 1 | locus YNL322C, strain KRE1, stronger effect = lower value 1.01 | locus YNR030W, strain Alg12, stronger effect = lower value 1.03 | locus YPL055C, strain LGE1, stronger effect = lower value 1.05 | locus YPL241C, strain CIN2, stronger effect = lower value 1.01 | locus YPR135W, strain CTF4, stronger effect = lower value 1.07

Clc1cc(Cl)cc(-c2nc(SCc3ccc(Cl)cc3Cl)n[nH]2)c1
active: [2] 0.356 | locus YLR113W, strain HOG1, stronger effect = lower value 0.772 | locus YPL256C, strain CLN2, stronger effect = lower value 0.835
inactive: locus YAR019C, strain CDC15, stronger effect = lower value 0.991 | locus YBL105C, strain PKC1, stronger effect = lower value 0.99 | locus YBR135W, strain CKS1, stronger effect = lower value 0.982 | locus YBR136W, strain MEC1, stronger effect = lower value 0.998 | locus YBR160W, strain CDC28, stronger effect = lower value 0.991 | locus YDL017W, strain CDC7, stronger effect = lower value 0.987 | locus YDL028C, strain MPS1, stronger effect = lower value 0.995 | [1] 1 | locus YDL108W, strain KIN28, stronger effect = lower value 0.986 | locus YDL132W, strain cdc53, stronger effect = lower value 0.981 | locus YDL214C, strain PRR2, stronger effect = lower value 0.913 | locus YDR052C, strain DBF4, stronger effect = lower value 0.998 | locus YDR054C, strain cdc34, stronger effect = lower value 0.984 | locus YDR226W, strain ADK1, stronger effect = lower value 0.992 | locus YDR477W, strain SNF1, stronger effect = lower value 0.938 | locus YER123W, strain YCK3, stronger effect = lower value 0.908 | locus YER133W, strain GLC7, stronger effect = lower value 0.968 | locus YFL009W, strain cdc4, stronger effect = lower value 0.981 | locus YFL029C, strain CAK1, stronger effect = lower value 0.995 | locus YFR003C, strain YPI1, stronger effect = lower value 0.995 | locus YFR019W, strain FAB1, stronger effect = lower value 0.901 | locus YFR028C, strain CDC14, stronger effect = lower value 1 | locus YGR040W, strain KSS1, stronger effect = lower value 0.964 | locus YGR052W, strain FMP48, stronger effect = lower value 0.937 | locus YGR092W, strain DBF2, stronger effect = lower value 0.839 | locus YHR079C, strain IRE1, stronger effect = lower value 0.845 | locus YHR082C, strain KSP1, stronger effect = lower value 0.911 | locus YHR205W, strain SCH9, stronger effect = lower value 0.829 | locus YIL147C, strain SLN1, stronger effect = lower value 0.992 | locus YJL095W, strain BCK1, stronger effect = lower value 0.81 | locus YJL128C, strain PBS2, stronger effect = lower value 0.964 | locus YJL157C, strain FAR1, stronger effect = lower value 0.942 | locus YJR016C, strain ILV3, stronger effect = lower value 0.987 | locus YJR066W, strain TOR1 (second series), stronger effect = lower value 0.98 | locus YJR066W, strain TOR1, stronger effect = lower value 0.893 | locus YKL048C, strain ELM1, stronger effect = lower value 0.964 | locus YKL067W, strain YNK1, stronger effect = lower value 0.882 | locus YKL101W, strain HSL1, stronger effect = lower value 0.891 | locus YKL193C, strain SDS22, stronger effect = lower value 0.985 | locus YKL203C, strain TOR2, stronger effect = lower value 1.05 | locus YLR133W, strain CKI1, stronger effect = lower value 0.924 | locus YLR403W, strain SFP1, stronger effect = lower value 0.963 | locus YML070W, strain DAK1, stronger effect = lower value 0.92 | locus YMR001C, strain CDC5, stronger effect = lower value 0.988 | locus YMR205C, strain PFK2 (second series), stronger effect = lower value 0.927 | locus YMR277W, strain FCP1, stronger effect = lower value 0.983 | locus YNL006W, strain LST8, stronger effect = lower value 0.965 | locus YNL020C, strain ARK1, stronger effect = lower value 0.914 | locus YNL161W, strain CBK1, stronger effect = lower value 0.991 | locus YNL183C, strain NPR1, stronger effect = lower value 0.916 | locus YNL207W, strain RIO2, stronger effect = lower value 0.983 | locus YNL222W, strain SSU72, stronger effect = lower value 0.987 | locus YNL307C, strain MCK1 (second series), stronger effect = lower value 0.864 | locus YOL078W, strain AVO1, stronger effect = lower value 0.985 | locus YOL136C, strain PFK27, stronger effect = lower value 0.893 | locus YOR061W, strain CKA2, stronger effect = lower value 0.756 | locus YOR119C, strain RIO1, stronger effect = lower value 0.956 | locus YOR231W, strain MKK1, stronger effect = lower value 0.873 | locus YOR329C, strain SCD5, stronger effect = lower value 0.986 | locus YPL031C, strain PHO85, stronger effect = lower value 0.927 | locus YPL153C, strain RAD53, stronger effect = lower value 0.889 | locus YPL204W, strain HRR25, stronger effect = lower value 0.915 | locus YPL209C, strain IPL1, stronger effect = lower value 0.985 | locus YPR025C, strain CCL1, stronger effect = lower value 0.98 | locus YPR106W, strain ISR1, stronger effect = lower value 0.981 | locus YPR111W, strain DBF20, stronger effect = lower value 0.948 | strain NNK1, stronger effect = lower value 0.981 | strain TSCII, stronger effect = lower value 0.993
